This is a sample that favours compounds with a hit; in the whole collection about 2.5% have one here.
Cruzain inh Det – cruzain (T. cruzi) inhibition with detergent; P25779; purified cruzain, Z-FR-AMC fluorescence, 0.01% Triton; Potency, µM, usual class: inhibitors; 0.43% of 200,000 active; AID 1478; also: nearly all actives have a fitted effect of over 40% in size
Target sequence (P25779 123-467 limits assumed): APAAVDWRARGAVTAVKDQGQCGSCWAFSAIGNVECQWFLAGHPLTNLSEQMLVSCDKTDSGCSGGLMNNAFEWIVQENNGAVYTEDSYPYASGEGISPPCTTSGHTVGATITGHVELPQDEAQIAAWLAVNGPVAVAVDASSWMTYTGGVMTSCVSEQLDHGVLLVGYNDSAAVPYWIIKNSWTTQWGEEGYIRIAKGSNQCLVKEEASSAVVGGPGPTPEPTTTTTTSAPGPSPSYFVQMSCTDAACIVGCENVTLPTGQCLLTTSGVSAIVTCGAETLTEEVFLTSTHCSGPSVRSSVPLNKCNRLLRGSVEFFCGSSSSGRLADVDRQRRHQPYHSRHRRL
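Enzyme 1.5 nM, Z-FR-AMC 2 uM, NaOAc 100 mM pH 5.5, DTT 5 mM, Triton X-100 0.01%; 15 min RT compound preincubation; kinetic ex360/em450, 60 s delta.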
Cruzain noTriton – cruzain (T. cruzi) inhibition without detergent; purified cruzain, Z-FR-AMC fluorescence, no detergent; Potency, µM, usual class: inhibitors; 2.3% of 200,000 active; P25779; also: nearly all actives have a fitted effect of over 40% in size
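Purified cruzain at 1.5 nM, pre-incubated 15 min with compound at room temperature in 100 mM sodium acetate pH 5.5, 5 mM DTT, 0.00005% Triton X-100. Reaction started with 2 uM Z-FR-AMC; AMC fluorescence increase over 60 s gives rate.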
Papain counter – papain (Carica papaya) inhibition counter-screen; Potency, µM, hits mostly inhibitors; AID 2161; shares compounds with Cruzain inh Det; 41% of 410 active; purified papain, Z-FR-AMC fluorescence cleavage; also: nearly all actives have a fitted effect of over 35% in size
Target sequence (P00784 whole entry, looked up): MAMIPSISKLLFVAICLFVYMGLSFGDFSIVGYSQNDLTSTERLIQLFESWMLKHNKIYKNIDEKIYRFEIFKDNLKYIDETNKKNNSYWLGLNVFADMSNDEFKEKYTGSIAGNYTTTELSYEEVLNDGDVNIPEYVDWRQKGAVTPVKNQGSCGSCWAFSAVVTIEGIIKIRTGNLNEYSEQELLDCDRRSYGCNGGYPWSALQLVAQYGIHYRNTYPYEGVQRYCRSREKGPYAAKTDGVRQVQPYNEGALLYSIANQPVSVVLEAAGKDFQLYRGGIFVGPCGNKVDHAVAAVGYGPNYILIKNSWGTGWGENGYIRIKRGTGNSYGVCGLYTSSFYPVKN
Each line names hits and unclear results; the compound was inactive in the other large screens (follow-up assays come after a bar, where shown); ! = not confirmed by another sample. Calls follow the shape of the dose curve; as a rule, active = well fitted curve in the direction sought with a large enough effect; inconclusive = small, poorly fitted or top-dose-only effect, or another doubt; inactive = no such curve, though single readings can be large; an effect the other way counts as inactive or inconclusive.

COc1cc2cc(c1Cl)N(C)C(=O)C[C@H](OC(=O)C(C)C)[C@]1(C)O[C@@H]1[C@@H](C)[C@H]1C[C@](O)(NC(=O)O1)[C@@H](OC)/C=C\C=C(\C)C2	Cruzain noTriton inconclusive
CNC(=O)NC1CCCc2ccccc21 (configuration not stated)	none
COc1cc(-c2nc(-c3ccc(NC(=O)c4ccc5c(c4)OCO5)cc3)no2)cc(OC)c1OC	Cruzain noTriton inconclusive
COc1ccc(OCc2nc3c4c(-c5ccc(OC)cc5)c(-c5ccc(OC)cc5)oc4ncn3n2)cc1	none
Cc1oc(-c2ccccc2)nc1C(=O)Nc1nccs1	none
COc1ccc2c(c1)c1c(c(=O)n(Cc3ccccc3)c(=O)n1Cc1ccccc1Cl)n2C	none
Cc1csc(N/N=C/c2ccc(O)c([N+](=O)[O-])c2)n1	Cruzain inh Det 7.1µM, Cruzain noTriton 7.9µM | Papain counter inactive
CCOc1ccc2[nH]c(=O)c(CN(Cc3nnnn3Cc3ccco3)C3CCCCC3)cc2c1	Cruzain inh Det 6.31µM, Cruzain noTriton 10µM | Papain counter inactive
O=c1c(=O)n(-c2cccc(Cl)c2)ccn1Cc1cccc(F)c1	none
CCOC(=O)c1ccc2c(c1)N(Cc1cccc(C(F)(F)F)c1)C(=O)c1ccccc1S2(=O)=O	none
c1cnc(N2CCN(c3ncc4c(n3)CCNC4)CC2)nc1	none
O=C(NCc1ccco1)c1ccc2nc3sc4c(c3c(=O)n2c1)CCCC4	Cruzain inh Det 10µM | Papain counter 25µM
Cc1ccc(-c2nc3c(=O)n(C)c(=O)nc-3n(C)n2)cc1	none (no result: Cruzain inh Det, Cruzain noTriton) | Papain counter inactive
O=C(CCS(=O)(=O)c1cc2c3c(c1)CCN3C(=O)CC2)NCc1ccc(F)cc1	none
O=C(N/N=C\c1ccc(F)cc1)c1cc(OCC(F)(F)F)ccc1OCC(F)(F)F	none
N#CCOc1nc(N2CCCC2)nc(N2CCCC2)n1	none
CCOC(=O)Cc1ccc(NC(=O)n2ncc3cc(Cl)ccc32)cc1	Cruzain noTriton inconclusive
COc1ccc(-c2nnc(SCC(=O)Nc3sc4c(c3C#N)CCCC4)n2-c2ccccc2)cc1	Cruzain noTriton inconclusive
CC(C)(C)C(=O)Nc1ccc(Oc2ccc3c(c2)C(=O)N(c2ccc(O)cc2)C3=O)cc1	none
CCN(CC)c1ccc(/C=N/Nc2nc3ccccc3[nH]2)cc1	Cruzain noTriton inconclusive
O=[N+]([O-])c1cc(S(=O)(=O)Nc2cccc(C(F)(F)F)c2)ccc1-n1nnc2ccccc21	Cruzain inh Det 4µM, Cruzain noTriton 10µM | Papain counter 28µM
O=C(CS(=O)(=O)c1cccc2nsnc12)N1CCN(c2cccc(C(F)(F)F)c2)CC1	Cruzain noTriton inconclusive
CCN1CCN(C(=S)Nc2ccc(Cl)cc2Cl)CC1	none
CCOC(=O)c1cccc(NC(=O)[C@H](CSCc2ccccc2)N2Cc3ccccc3C2=O)c1	Cruzain noTriton inconclusive
O=S1(=O)N=C(Nc2ccc(N3CCOCC3)cc2)c2ccccc21	none
CCCOc1ccc(/C=C/C(=O)Nc2ccc([N+](=O)[O-])cc2C)cc1OC	none
COCCCNC(=O)c1ccc(-n2c(-c3ccccc3)cc3c2CCCC3)cc1	none
Cc1ccc(S(=O)(=O)Nc2ccccc2C=O)cc1	none
CCc1ccccc1NC(=O)c1nnn(CC(=O)Nc2c(C)cc(C)cc2C)c1N	Cruzain noTriton 32µM
COc1cc(NC(=O)C(Cc2ccccc2)NS(=O)(=O)c2cccc3nsnc23)cc(OC)c1 (configuration not stated)	none
CCN(Cc1ccccc1)c1nc2c(S(=O)(=O)c3ccccc3)nnn2c2ccc(Cl)cc12	Cruzain noTriton inconclusive | Papain counter 31.6µM
CCCCN(CC)CCCn1cnc2c([nH]c3ccc(Cl)cc32)c1=O	none
O=C(NC1CCCC1)C(c1ccsc1)N(CCc1ccccc1)C(=O)Cc1cccs1 (configuration not stated)	Cruzain noTriton inconclusive
O=C(CNc1cccc2ccccc12)N/N=C/c1cccc(Oc2ccccc2)c1	Cruzain noTriton 20µM
CCOc1nc(C#N)nc(N2CCCCC2)n1	Cruzain inh Det 0.56µM, Cruzain noTriton 0.5µM | Papain counter 2.2µM
O=C(Nc1ccc(S(=O)(=O)N2CCCC2)cc1)C1COc2ccccc2O1 (configuration not stated)	none
CCCOc1cccc(C2c3c(oc4ccc(F)cc4c3=O)C(=O)N2Cc2ccc3c(c2)OCO3)c1 (configuration not stated)	none
COc1cccc(NC(=O)CSc2nc3c([nH]c4ccccc43)c(=O)n2-c2cccc(Cl)c2)c1	none
COc1ccc(Cl)cc1S(=O)(=O)NCc1ccc2c(c1)CCN2C(=O)c1cccc(C)c1	none
CCNC(=O)c1c(C)oc2ncn(C)c(=O)c12	none
Cc1ccc(S(=O)(=O)c2nc(-c3cccc(Br)c3)oc2N2CCCCCC2)cc1	none
O=C(Cc1ccccc1)NC1CC(=O)N(c2ccccc2)C1 (configuration not stated)	none
Cc1cccc(Cn2c(SCc3ccc(C(=O)NC4CCCCC4)cc3)nc3ccncc32)c1	none
COc1ccc(-c2ccc(=O)n(CC(=O)Nc3ccc(N(C)C)cc3)n2)cc1	none
COc1cc(C2c3c(-c4c(C)cc(C)cc4O)n[nH]c3C(=O)N2CCCOC(C)C)cc(OC)c1OC (configuration not stated)	none
Nc1nc(N)c2nc(-c3ccccc3)c(N)nc2n1	Cruzain inh Det 32µM!, Cruzain noTriton 7.9µM! | Papain counter 22µM
COc1ccc(-c2cc(C#N)nc(N3CCN(C)CC3)n2)cc1	Cruzain inh Det 25µM, Cruzain noTriton 16µM | Papain counter inactive
COc1cccc(N2CCN(C(=O)C3Cc4ccccc4N3C(C)=O)CC2)c1 (configuration not stated)	none
O=C(CCNS(=O)(=O)c1ccc2c(c1)CCN2C(=O)C1CC1)N1CCN(c2cccc(Cl)c2)CC1	Cruzain noTriton inconclusive
Cc1ccc2[nH]c(=O)c(CN(CCCO)Cc3nnnn3Cc3ccco3)cc2c1	none (no result: Cruzain inh Det, Cruzain noTriton) | Papain counter inactive
N#Cc1nc(NCC2CC2)nc(Nc2ccccc2)n1	none (no result: Cruzain inh Det, Cruzain noTriton) | Papain counter 1.26µM
Cc1c(C(=O)NCc2ccccc2Br)oc2c1-c1[nH]ncc1CC2	none
O=C(O)CCc1nnc2cnc3ccccc3n12	none
CNC(=O)c1ccc2nc(-c3ccco3)c(-c3ccco3)nc2c1	none (no result: Cruzain inh Det, Cruzain noTriton) | Papain counter 32µM
COc1ccc(CNC(=O)Cn2c(-c3ccccc3)cc(C(C)=O)c2C)cc1OC	none
O=C(NCCc1nc2ccccc2n1CCOc1ccccc1)C1CCCCC1	none (no result: Cruzain inh Det, Cruzain noTriton) | Papain counter inactive
COc1ccc(-c2nnc(NC(=O)c3ccc(S(=O)(=O)N4CCCc5ccccc54)cc3)o2)cc1	none | Papain counter inactive
CCNc1ncc2nc(-c3ccc(Cl)cc3)c(=O)n(-c3ccc(OC)cc3)c2n1	none
Cc1ccc(-n2nnnc2SCC(=O)Nc2nc(-c3ccc(F)cc3)cs2)cc1C	Cruzain noTriton inconclusive
Cc1noc(Cn2c(=O)c3ccccc3n(CC(=O)Nc3cc(Cl)ccc3C)c2=O)n1	none
COc1ccc(-n2ccnc(NCc3cccs3)c2=O)cc1	none
CC(=O)c1ccc(Nc2cc(C)nc3nc(Cc4ccccc4)nn23)cc1	none
CCc1ccccc1N1CC(c2nc3ccccc3n2CCOc2ccc(Cl)c(C)c2)CC1=O (configuration not stated)	none
N=c1c(C(=O)NCc2ccc(F)cc2)cc2c(=O)n3ccccc3nc2n1CC1CCCO1 (configuration not stated)	Cruzain inh Det 32µM, Cruzain noTriton inconclusive | Papain counter 16µM
Cn1ncnc2c(=O)n(C)c(=O)nc1-2	Cruzain inh Det 1.26µM, Cruzain noTriton 1.26µM | Papain counter inactive
N#CC(C#N)=NNc1cccc(Cl)c1	Cruzain inh Det 11µM, Cruzain noTriton 13µM | Papain counter 28µM
Cc1nc2cc(-c3ccccc3)nn2c(C)c1CCC(=O)N1CCN(c2ccccc2)CC1	Cruzain noTriton inconclusive | Papain counter inactive
